Values joined by “and” are separate entries in the source; they are usually repeats but may differ in a detail not shown here. Identical values can stand only once. Results filed as inconclusive are left out. Entries that show only a call come without a potency. A number with no mark means an inactive call. Active and inactive are the calls of the source. The call rests on the fitted dose curve; in most records, active means well fitted curve in the direction sought with a large enough effect in the repeat runs; inconclusive means weak or mixed curves; inactive means no such curve, though single readings can be large; an effect the other way counts as inactive or inconclusive.
Experiments:
[1] = biological target: Cytochrome P450 2C19 (Homo sapiens) (UniProt P33261); experiment: Cytochrome P450 Family 2 Subfamily C Member 19 (CYP2C19) small molecule antagonists: luciferase reporter qHTS assay (AID 1671197); further: nearly all actives have a fitted effect of over 65% in size; on activity change, negative = inhibition: series mostly up to about 120 µM
Sequence of Cytochrome P450 2C19 (Homo sapiens) (P33261 whole entry, looked up): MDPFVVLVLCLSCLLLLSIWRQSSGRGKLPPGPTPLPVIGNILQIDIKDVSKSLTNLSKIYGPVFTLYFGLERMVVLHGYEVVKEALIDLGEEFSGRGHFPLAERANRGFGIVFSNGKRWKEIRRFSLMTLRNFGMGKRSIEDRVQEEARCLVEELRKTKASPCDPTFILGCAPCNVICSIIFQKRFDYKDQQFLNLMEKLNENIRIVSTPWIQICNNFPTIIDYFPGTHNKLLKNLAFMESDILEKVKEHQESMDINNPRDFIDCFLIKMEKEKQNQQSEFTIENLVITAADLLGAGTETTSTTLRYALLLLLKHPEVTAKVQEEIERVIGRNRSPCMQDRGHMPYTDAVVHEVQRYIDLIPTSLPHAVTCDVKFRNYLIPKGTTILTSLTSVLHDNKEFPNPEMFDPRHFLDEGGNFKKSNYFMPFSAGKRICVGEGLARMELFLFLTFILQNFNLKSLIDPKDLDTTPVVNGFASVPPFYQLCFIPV
Method in brief: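 Luminescent readout of CYP2C19 activity: luciferin product detected 20 min after adding detection reagent. Before that, compound and enzyme-substrate mix preincubated 10 min at room temperature; NADPH-regenerating system started a 1 h, 37C reaction. Ketoconazole as positive control.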

[2] = biological target: Cytochrome P450 2C9 (Homo sapiens) (UniProt P11712); experiment: Cytochrome P450 Family 2 Subfamily C Member 9 (CYP2C9) small molecule antagonists: luciferase reporter qHTS assay (AID 1671198); further: nearly all actives have a fitted effect of over 50% in size; on activity change, negative = inhibition: series mostly up to about 120 µM
Sequence of Cytochrome P450 2C9 (Homo sapiens) (P11712 whole entry, looked up): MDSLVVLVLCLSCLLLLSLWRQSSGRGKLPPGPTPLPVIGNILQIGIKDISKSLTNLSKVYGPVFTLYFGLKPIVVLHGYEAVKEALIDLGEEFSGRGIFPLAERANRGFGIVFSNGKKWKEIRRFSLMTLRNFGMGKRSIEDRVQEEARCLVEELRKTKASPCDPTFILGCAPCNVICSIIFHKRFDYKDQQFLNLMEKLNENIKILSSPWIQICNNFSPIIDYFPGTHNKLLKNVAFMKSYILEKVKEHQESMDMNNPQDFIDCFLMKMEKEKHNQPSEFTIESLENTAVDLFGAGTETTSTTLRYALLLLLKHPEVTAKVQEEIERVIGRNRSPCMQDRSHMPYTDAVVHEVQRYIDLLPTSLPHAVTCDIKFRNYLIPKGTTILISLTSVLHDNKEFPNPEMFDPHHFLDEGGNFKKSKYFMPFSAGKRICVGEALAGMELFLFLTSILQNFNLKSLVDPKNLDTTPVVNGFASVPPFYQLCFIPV
Method in brief: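 P450-Glo proluciferin substrate with CYP2C9 enzyme; 10 min RT preincubation, then NADPH regeneration 1 h at 37C; luciferin detection reagent 20 min RT, luminescence in relative luminescence units.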

[3] = biological target: Cytochrome P450 1A2 (Homo sapiens) (UniProt P05177); experiment: Cytochrome P450 Family 1 Subfamily A Member 2 (CYP1A2) small molecule antagonists: luciferase reporter qHTS assay (AID 1671199); further: nearly all actives have a fitted effect of over 50% in size; on activity change, negative = inhibition: series mostly up to about 120 µM
Sequence of Cytochrome P450 1A2 (Homo sapiens) (P05177 whole entry, looked up): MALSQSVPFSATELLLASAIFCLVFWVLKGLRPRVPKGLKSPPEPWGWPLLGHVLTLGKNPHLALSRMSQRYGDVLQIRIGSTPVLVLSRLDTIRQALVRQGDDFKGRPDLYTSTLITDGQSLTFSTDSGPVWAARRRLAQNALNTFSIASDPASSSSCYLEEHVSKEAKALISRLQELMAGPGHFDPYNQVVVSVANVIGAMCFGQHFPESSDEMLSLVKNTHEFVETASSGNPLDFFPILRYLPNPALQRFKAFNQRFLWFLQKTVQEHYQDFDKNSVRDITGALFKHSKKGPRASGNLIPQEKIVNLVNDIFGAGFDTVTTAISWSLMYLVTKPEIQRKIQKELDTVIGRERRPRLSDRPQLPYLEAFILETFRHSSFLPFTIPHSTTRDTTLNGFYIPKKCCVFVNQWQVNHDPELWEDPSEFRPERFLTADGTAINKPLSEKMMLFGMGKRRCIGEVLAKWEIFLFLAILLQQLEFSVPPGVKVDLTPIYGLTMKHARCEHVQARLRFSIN
Method in brief: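 Room-temperature CYP1A2 reaction with proluciferin substrate: compounds added from DMSO, 10 min preincubation, NADPH regeneration for 1 h. Luciferin detection reagent then added; luminescence recorded as RLU.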

[4] = biological target: Voltage-gated inwardly rectifying potassium channel KCNH2 (Homo sapiens) (UniProt Q12809); experiment: Human Ether-a-go-go-Related Gene (hERG) channel small molecule antagonists: fluorescence cell-based qHTS assay (AID 1671200); further: nearly all actives have a fitted effect of over 50% in size;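 on activity change, negative = inhibition: hERG-expressing U2OS cells given a thallium stimulus after FluxOR II dye loading; series mostly up to about 77 µM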
Sequence of Voltage-gated inwardly rectifying potassium channel KCNH2 (Homo sapiens) (Q12809 whole entry, looked up): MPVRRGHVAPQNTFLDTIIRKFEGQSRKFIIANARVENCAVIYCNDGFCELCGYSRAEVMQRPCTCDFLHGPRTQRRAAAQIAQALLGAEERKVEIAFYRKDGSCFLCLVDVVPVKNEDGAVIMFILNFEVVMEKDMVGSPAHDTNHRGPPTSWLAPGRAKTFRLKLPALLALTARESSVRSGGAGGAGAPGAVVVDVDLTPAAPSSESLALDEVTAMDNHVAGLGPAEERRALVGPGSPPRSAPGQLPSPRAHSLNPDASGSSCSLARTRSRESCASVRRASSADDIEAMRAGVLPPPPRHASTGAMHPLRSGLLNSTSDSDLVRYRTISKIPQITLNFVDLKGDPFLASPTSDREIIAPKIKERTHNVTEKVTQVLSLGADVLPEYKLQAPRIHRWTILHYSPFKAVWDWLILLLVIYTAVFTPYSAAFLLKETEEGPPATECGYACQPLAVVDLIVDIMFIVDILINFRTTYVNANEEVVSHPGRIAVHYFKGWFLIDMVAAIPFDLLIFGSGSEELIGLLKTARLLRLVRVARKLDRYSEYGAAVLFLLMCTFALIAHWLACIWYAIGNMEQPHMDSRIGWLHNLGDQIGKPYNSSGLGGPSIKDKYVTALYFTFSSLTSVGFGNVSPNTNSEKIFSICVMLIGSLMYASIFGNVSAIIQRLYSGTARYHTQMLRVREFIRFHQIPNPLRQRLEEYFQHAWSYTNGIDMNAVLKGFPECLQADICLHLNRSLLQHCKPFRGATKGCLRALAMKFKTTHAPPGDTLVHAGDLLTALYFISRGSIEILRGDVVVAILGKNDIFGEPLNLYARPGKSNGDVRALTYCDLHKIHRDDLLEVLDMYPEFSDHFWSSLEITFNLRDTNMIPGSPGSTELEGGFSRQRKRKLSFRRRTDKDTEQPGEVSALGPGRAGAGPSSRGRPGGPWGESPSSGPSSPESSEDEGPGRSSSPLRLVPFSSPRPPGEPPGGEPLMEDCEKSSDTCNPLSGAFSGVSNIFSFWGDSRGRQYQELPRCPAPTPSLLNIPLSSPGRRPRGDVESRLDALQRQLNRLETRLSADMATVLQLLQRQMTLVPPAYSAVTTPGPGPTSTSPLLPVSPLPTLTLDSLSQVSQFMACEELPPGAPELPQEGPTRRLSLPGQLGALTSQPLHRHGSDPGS
Method in brief: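 Fluorescence at 540 nm emission (480 nm excitation) was recorded kinetically for 2 min at 1-second intervals once the thallium-containing stimulus reached cells previously loaded with FluxOR II dye.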

[5] = biological target: Cytochrome P450 3A4 (Homo sapiens) (UniProt P08684); experiment: Cytochrome P450 Family 3 Subfamily A Member 4 (CYP3A4) small molecule antagonists: luciferase reporter qHTS assay (AID 1671201); further: nearly all actives have a fitted effect of over 50% in size; on activity change, negative = inhibition: series mostly up to about 120 µM
Sequence of Cytochrome P450 3A4 (Homo sapiens) (P08684 whole entry, looked up): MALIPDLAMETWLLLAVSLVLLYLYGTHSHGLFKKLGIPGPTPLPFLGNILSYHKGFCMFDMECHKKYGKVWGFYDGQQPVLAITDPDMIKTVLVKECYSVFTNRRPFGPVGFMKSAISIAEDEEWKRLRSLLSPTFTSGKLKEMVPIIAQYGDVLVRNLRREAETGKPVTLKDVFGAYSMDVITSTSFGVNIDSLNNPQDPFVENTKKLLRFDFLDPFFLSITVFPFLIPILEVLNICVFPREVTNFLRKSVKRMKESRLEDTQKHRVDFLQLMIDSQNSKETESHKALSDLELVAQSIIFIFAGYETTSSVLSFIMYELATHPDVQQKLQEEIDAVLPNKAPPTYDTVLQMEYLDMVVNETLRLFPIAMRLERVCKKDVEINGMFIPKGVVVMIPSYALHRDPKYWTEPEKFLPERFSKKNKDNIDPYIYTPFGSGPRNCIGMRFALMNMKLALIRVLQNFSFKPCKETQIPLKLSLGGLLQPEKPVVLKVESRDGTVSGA
Method in brief: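 qHTS, 1536-well. CYP3A4 + proluciferin substrate, cpd 10 min RT → NADPH regen 1 h RT → detection reagent 20 min → luminescence (RLU). Ketoconazole positive control.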
Potency means the concentration at half of the fitted maximal effect.

Row | SMILES | Potency [1] | Potency [2] | Potency [3] | Potency [4] | Potency [5] | activity change, negative = inhibition [1] | activity change, negative = inhibition [2] | activity change, negative = inhibition [3] | activity change, negative = inhibition [4] | activity change, negative = inhibition [5]
1 | Clc1ccnc(Cl)n1 | inactive | inactive | inactive | inactive | inactive | – | – | – | – | –
2 | CC1=Nc2ccccc2C1(C)C | 63.4 µM (active) | 40 µM (active) | 63.4 µM (active) | inactive | 63.4 µM (active) | – | – | – | – | –
3 | c1ccsc1 | inactive | inactive | inactive | inactive | inactive | – | – | – | – | –
4 | O=C(O)c1ccc2cc(C(=O)O)ccc2c1 | 32 µM (active) | inactive | inactive | inactive | inactive | – | – | – | – | –
5 | CCCCCC/C=C\CCCCCCCC(=O)O | 50.2 µM (active) | 71 µM (active) | inactive | inactive | inactive | – | – | – | – | –
6 | COC1=C(OC)C(=O)C(CCCCCCCCCCO)=C(C)C1=O | 4.9 µM (active) | 11 µM (active) | 15.5 µM (active) | inactive | inactive | – | – | – | – | –
7 | Cc1c(N)cccc1C(F)(F)F | inactive | inactive | 13.8 µM (active) | inactive | inactive | – | – | – | – | –
8 | CCCCCCCCCCCCCC[N+](C)(C)C | 63.2 µM (active) | inactive | inactive | 13.3 µM (active) and 19.5 µM (active) and 21.3 µM (active) | inactive | – | – | – | – | –
9 | O=C(/C=C/c1ccc(O)c(O)c1)O[C@@H](C(=O)O)[C@@H](OC(=O)/C=C/c1ccc(O)c(O)c1)C(=O)O | inactive | inactive | inactive | inactive | inactive | – | – | – | – | –
10 | C=Cc1cccc(C)c1 | inactive | inactive | inactive | inactive | inactive | – | – | – | – | –
11 | COc1cc(S(=O)(=O)O)c(C)cc1N=Nc1c(O)ccc2cc(S(=O)(=O)O)ccc12 | 79.6 µM (active) | 39.9 µM (active) | 35.6 µM (active) | inactive | inactive | – | – | – | – | –
12 | O=C(O)c1cc(-c2ccc(F)cc2F)ccc1O | inactive | 24.5 µM (active) | inactive | inactive | inactive | – | – | – | – | –
13 | CC(C)=CCNc1ncnc2c1ncn2[C@@H]1O[C@H](CO)[C@@H](O)[C@H]1O | inactive | inactive | inactive | inactive | inactive | – | – | – | – | –
14 | OC[C@H]1O[C@H](O[C@H]2O[C@H](CO)[C@@H](O)[C@H](O)[C@H]2O)[C@H](O)[C@@H](O)[C@@H]1O | inactive | inactive | 63.7 µM (active) | inactive | inactive | – | – | – | – | –
15 | CC/C=C\CCCCCO | inactive | inactive | inactive | inactive | inactive | – | – | – | – | –
16 | CCN(CC)c1ccc2c(-c3ccc(S(=O)(=O)O)cc3S(=O)(=O)[O-])c3ccc(=[N+](CC)CC)cc-3oc2c1 | 92.2 µM (active) | 16.4 µM (active) | 20.7 µM (active) | inactive | 14.6 µM (active) | – | – | – | – | –
17 | Cc1nc(-c2ccc(Cl)cc2)oc1COC(C)(C)C(=O)O | inactive | inactive | inactive | inactive | inactive | – | – | – | – | –
18 | Cc1cccc(C(=O)O)c1O | inactive | inactive | inactive | inactive | inactive | – | – | – | – | –
19 | CC(C)(C)c1csc(-c2cc3cc(OCc4ccccc4CC(=O)O)ccc3o2)n1 | inactive | 56.4 µM (active) | inactive | inactive | inactive | – | – | – | – | –
20 | CC(CO)Oc1ccccc1 (stereo not given) | 36.7 µM (active) | inactive | inactive | inactive | inactive | – | – | – | – | –
21 | Nc1nc(-c2ccccc2)cs1 | 5.01 µM (active) | 11.2 µM (active) | 8.91 µM (active) | inactive | 5.62 µM (active) | – | – | – | – | –
22 | Nc1ccc(C(=O)O)c(O)c1 | inactive | inactive | inactive | inactive | inactive | – | – | – | – | –
23 | O=C(O)c1cccc(C(F)(F)F)c1 | inactive | 79.6 µM (active) | inactive | inactive | inactive | – | – | – | – | –
24 | C=C(C)c1cccc(C(=C)C)c1 | inactive | inactive | inactive | inactive | inactive | – | – | – | – | –
25 | CCCCCC(C)OC(=O)COc1ccc(Cl)c2cccnc12 (stereo not given) | 7.96 µM (active) | 11.2 µM (active) | 5.03 µM (active) | 9.77 µM (active) | 12.6 µM (active) | – | – | – | – | –
26 | S=C([S-])NCCNC(=S)[S-].S=C([S-])NCCNC(=S)[S-].[Mn+2].[Zn+2] | 4.36 µM (active) | 3.09 µM (active) | 15.5 µM (active) | inactive | inactive | – | – | – | – | –
27 | CC(=O)c1ccc(C(C)=O)cc1 | 64.8 µM (active) | inactive | 28.9 µM (active) | inactive | inactive | – | – | – | – | –
28 | CN(C)Cc1ccccc1O | inactive | inactive | inactive | inactive | inactive | – | – | – | – | –
29 | OC12N=C(c3ccccc3)SC1Cc1cc(Cl)ccc12 (stereo not given) | 0.126 µM (active) | 0.894 µM (active) | 1.78 µM (active) | inactive | 31.7 µM (active) | – | – | – | – | –
30 | C[C@@H](O)[C@H](N)C(=O)O | – | – | – | – | – | 6.88% [at 23.6 µM] | 17.9% [at 23.6 µM] | 12.2% [at 23.6 µM] | 1.94% [at 15.8 µM] | 16.7% [at 23.6 µM]

Reference: PubChem BioAssay (Tox21)
